Inconclusive results are not listed. Activity calls are given as the source filed them. How the source made its calls: active means hit-call score of the fitted dose curve at least 0.9, where 1 is the maximum; inconclusive means response in the unintended direction; inactive means score below 0.9.
What was measured:
[1] = VALA_MIGHUV1_ScratchOnly_CellCount: Viability Assessment in the VALA Sciences human Umbilical Vein Endothelial Cell Migration (MIGHUV) Assay, Scratch Wound Inhibited Recovery (AID 2284327)
Method in brief: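 HUVEC scratched after 24 h culture, chemical added within 30 min at 6 concentrations in triplicate (0.1% DMSO vehicle). After 24 h recovery, fixed cells were counted by Hoechst nuclear imaging in the wound area.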

[2] = VALA_TUBIPS_Antagonist_CellCount: Viability Assessment in the VALA Sciences human iPS-derived Endothelial Tubule Formation (TUBIPS) Antagonism Assay (AID 2284335)

Row | Structure (SMILES) | outcome [1] | outcome [2]
1 | S=C(S)NCCNC(=S)S.[Mn+2].[S-]C([S-])=NCCN=C([S-])[S-].[Zn+2] | inactive | –
2 | CC(C)(c1ccc(O)cc1)c1ccc(O)cc1 | – | inactive
